# Laboratory results as given in PubChem BioAssay (Tox21).
# Results filed as inconclusive are left out. Entries that show only a call come without a potency. Some compounds were tested as several samples or in several runs, with calls that do not always agree. The source made the active and inactive calls. Unless noted, calls come from the whole dose curve; as a rule, active = well fitted curve in the direction sought with a large enough effect in the repeat runs; inconclusive = weak or mixed curves; inactive = no such curve, though single readings can be large; an effect the other way counts as inactive or inconclusive.
# Key:
# [1] = qHTS assay to identify small molecule agonists of the hypoxia (HIF-1) signaling pathway - cell viability counter screen (AID 1224844; calls by dose curve; note: nearly all actives have a fitted effect of over 50% in size; note: potency is the fitted concentration of half-maximal effect)
# In short: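 Cytotoxicity measured by CellTiter-Glo ATP luminescence in the wells also read for beta-lactamase signal. Cells were HRE-bla ME-180 (2,000/well, 0.5% dialyzed FBS), exposed to compounds for 17 h at 37C.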
# [2] = qHTS assay to identify small molecule agonists of H2AX (AID 1224845; active = well fitted activation curve with a large enough effect in the signal ratio in the repeat runs, not every such curve was filed as active; the % refers to the signal ratio)
# In short: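 Phospho-H2AX Ser139 measured by HTRF (ex 320 nm; em 665 and 620 nm) after 24 hr antibody incubation. Compounds, 15 concentrations, 0.76% DMSO, were applied to CHO-K1 cells for 3hr at 37C before lysis.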
# [3] = qHTS assay to identify small molecule agonists of H2AX - cell viability counter screen (AID 1224847; calls by dose curve;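 note: wild-type CHO-K1 cells; top concentration of the series differs between compounds; nearly all actives have a fitted effect of over 30% in size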)
# In short: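 Cells plated first: CHO-K1, 1000 per well in 10% FBS medium, incubated overnight at 37C. Then 15-point compound titration added (final DMSO 0.76%) for 3 hr. Finally CellTiter-Glo added and luminescence read.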
# [4] = qHTS assay to identify small molecule antagonists of the estrogen related receptor (ERR) signaling pathway from Tox21 library (AID 1224848); note: nearly all actives have a fitted effect of over 50% in size
# In short: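 Luciferase luminescence (ONE-Glo, 30 min room temperature) was the read-out. Cells of the NTP-supplied ERR line, 2,000 per well, were given 6 h at 37 C before compound addition in DMSO and 18 h exposure at 37 C.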
# [5] = qHTS assay to identify small molecule agonists of the estrogen related receptor (ERR) signaling pathway from Tox21 library (AID 1224849; calls by dose curve; note: nearly all actives have a fitted effect of over 15% in size); settings: ERR reporter cell line, ONE-Glo luciferase, 18 h
# In short: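 Luminescent agonist read-out (One-Glo, 30-minute room-temperature incubation) following 18-hour compound treatment at 37 C of the ERR cell line, which had been plated 6 hours before dosing.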
# [6] = qHTS RealTime-Glo MT Cell Viability Assay in HepG2 cells - 24 hour (AID 1224867); note: nearly all actives have a fitted effect of over 50% in size
# In short: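 Cell number in HepG2 cultures estimated from NanoLuc luminescence generated by metabolic reduction of a prosubstrate by living cells. The homogeneous, nonlytic format allowed repeated reads at 0, 8, 16, 24, 32 and 40 h of compound exposure.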
# [7] = qHTS RealTime-Glo MT Cell Viability Assay in HEK293 cells - 32 hour (AID 1224868); note: top concentration of the series differs between compounds; nearly all actives have a fitted effect of over 50% in size
# In short: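 Homogeneous bioluminescent viability format in HEK293 cells (600 cells/well). Following 5 h at 37 C/5% CO2, 23 nL compound was pintooled; the signal was measured repeatedly during 40 h incubation.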
# [8] = A CellTox Green Cytotoxicity Assay to monitor cytotoxicity in HEK293 cells - 0 hour (AID 1224869); note: nearly all actives have a fitted effect of over 50% in size
# In short: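 Fluorescence from a DNA-binding dye excluded by viable cells was measured repeatedly in the same HEK293 wells (600 cells/well) during continuous compound exposure at 37 C. Each assay gives one read point: 0, 8, 16, 24, 32 or 40 h.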
# [9] = qHTS RealTime-Glo MT Cell Viability Assay in HepG2 cells - 40 hour (AID 1224870); note: nearly all actives have a fitted effect of over 50% in size
# In short: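 Real-time viability: cells seeded at 600 per well together with NanoLuc and cell-permeant prosubstrate, compounds added after 5 h incubation. Luminescence tracked at 0, 8, 16, 24, 32 and 40 h of exposure.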
# [10] = qHTS assay to identify small molecule agonists of the hypoxia (HIF-1) signaling pathway (AID 1224846; active = well fitted activation curve with a large enough effect in the signal ratio in the repeat runs, not every such curve was filed as active; the % refers to the signal ratio)
# In short: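 Compounds added to ME-180 cells carrying hypoxia-response-element beta-lactamase reporter (0.5% dialyzed FBS, 5 h preplating), 17 h at 37C; agonist activity detected by CCF4-AM B/G FRET read-out.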
# [11] = at 92.4 µM (top of the series) unless noted
structure (smiles),measurement,setting,value
Cc1cc2c(cc1S(N)(=O)=O)S(=O)(=O)CCC2,Potency,[1],inactive
same,outcome,[2],inactive
same,Potency,[3],inactive
same,Potency,[4],inactive
same,"activity change, positive = activation",[5]; [11],2.29% [at 42.5 µM] (inactive)
same,Potency,[6],inactive
same,Potency,[7],inactive
same,Potency,[8],inactive
same,Potency,[9],inactive
O=C1CCCCCCCCCCCN1,Potency,[1],inactive
same,outcome,[2],inactive
same,outcome,[10],inactive
same,Potency,[3],inactive
same,Potency,[6],inactive
same,Potency,[7],inactive
same,Potency,[9],inactive
COC(C)(C)CCCC(C)CC=O (configuration not stated),Potency,[1],inactive
same,outcome,[2],inactive
same,outcome,[10],inactive
same,Potency,[4],inactive
same,"activity change, positive = activation",[5]; [11],8.65% (inactive)
same,Potency,[6],inactive
same,Potency,[7],inactive
same,Potency,[8],inactive
same,Potency,[9],inactive
C1OCOCO1,Potency,[1],inactive
same,outcome,[2],inactive
same,Potency,[3],inactive
same,Potency,[4],inactive
same,"activity change, positive = activation",[5]; [11],6.76% (inactive)
same,Potency,[6],inactive
same,Potency,[7],inactive
same,Potency,[8],inactive
same,Potency,[9],inactive
CCC(=O)OC(C)c1ccccc1 (configuration not stated),Potency,[1],inactive
same,outcome,[2],inactive
same,outcome,[10],inactive
same,Potency,[4],inactive
same,"activity change, positive = activation",[5]; [11],0.422% (inactive)
same,Potency,[7],inactive
same,Potency,[8],inactive
same,Potency,[9],inactive
CN1CCCC1,Potency,[1],inactive
same,outcome,[2],inactive
same,Potency,[3],inactive
same,Potency,[4],inactive
same,"activity change, positive = activation",[5]; [11],4.55% (inactive)
same,Potency,[6],inactive
same,Potency,[7],inactive
same,Potency,[8],inactive
same,Potency,[9],inactive
O=C1NC(=O)[C@@]2(CCOc3ccc(F)cc32)N1,Potency,[1],inactive
same,outcome,[2],inactive
same,outcome,[10],inactive
same,Potency,[3],inactive
same,Potency,[6],inactive
same,Potency,[7],inactive
same,Potency,[8],inactive
same,Potency,[9],inactive
O=C(O)CCCc1ccccc1,Potency,[1],inactive
same,outcome,[2],inactive
same,Potency,[3],inactive
same,Potency,[4],inactive
same,"activity change, positive = activation",[5]; [11],7.78% [at 42.5 µM] (inactive)
same,Potency,[6],inactive
same,Potency,[7],inactive
same,Potency,[8],inactive
same,Potency,[9],inactive
COC(=O)C1=C(C)NC(C)=C(C(=O)OC)C1c1ccccc1[N+](=O)[O-],Potency,[1],49 µM (active) and inactive
same,outcome,[2],inactive
same,Potency,[3],inactive
same,Potency,[4],inactive
same,"activity change, positive = activation",[5]; at 42.5 µM (top of the series),-8.97% (inactive)
same,"activity change, positive = activation",[5]; at 92.4 µM (top of the series),-13.3% (inactive)
same,Potency,[6],inactive
same,Potency,[7],inactive
same,Potency,[8],inactive
same,Potency,[9],inactive
O=C(O)CNC(=O)c1ccc([N+](=O)[O-])cc1,Potency,[1],inactive
same,outcome,[2],inactive
same,Potency,[3],inactive
same,Potency,[4],inactive
same,"activity change, positive = activation",[5]; [11],4.79% (inactive)
same,Potency,[6],inactive
same,Potency,[7],inactive
same,Potency,[8],inactive
same,Potency,[9],inactive
Cc1cnc(NS(=O)(=O)c2ccc(N)cc2)nc1,Potency,[1],inactive
same,outcome,[2],inactive
same,Potency,[3],inactive
same,Potency,[4],inactive
same,"activity change, positive = activation",[5]; [11],2.51% [at 42.5 µM] (inactive)
same,Potency,[6],inactive
same,Potency,[7],inactive
same,Potency,[8],inactive
same,Potency,[9],inactive
FC(F)OC(Cl)C(F)(F)F (configuration not stated),Potency,[1],inactive
same,outcome,[2],inactive
same,Potency,[3],inactive
same,Potency,[4],inactive
same,"activity change, positive = activation",[5]; [11],8.92% (inactive)
same,Potency,[6],inactive
same,Potency,[7],inactive
same,Potency,[8],inactive
same,Potency,[9],inactive
CC1=CC(C)C(C=O)CC1 (configuration not stated),Potency,[1],inactive
same,outcome,[2],inactive
same,Potency,[3],inactive
same,Potency,[4],inactive
same,"activity change, positive = activation",[5]; [11],0.053% (inactive)
same,Potency,[6],inactive
same,Potency,[7],inactive
same,Potency,[9],inactive
Cc1[nH]c(=O)c(C#N)cc1-c1ccc2nccn2c1,Potency,[1],inactive
same,outcome,[2],inactive
same,outcome,[10],inactive
same,Potency,[3],inactive
same,Potency,[7],inactive
same,Potency,[8],inactive
same,Potency,[9],inactive
CC(=O)OCC(CCn1cnc2cnc(N)nc21)COC(C)=O,Potency,[1],inactive
same,outcome,[2],inactive
same,outcome,[10],inactive
same,Potency,[3],inactive
same,Potency,[7],inactive
same,Potency,[8],inactive
same,Potency,[9],inactive
NS(=O)(=O)c1ccc(C(=O)O)cc1,Potency,[1],inactive
same,outcome,[2],inactive
same,Potency,[3],inactive
same,Potency,[4],inactive
same,"activity change, positive = activation",[5]; [11],9.6% [at 42.5 µM] (inactive)
same,Potency,[6],inactive
same,Potency,[7],inactive
same,Potency,[8],inactive
same,Potency,[9],inactive
CCOC(=O)c1ccc(C)cc1,Potency,[1],inactive
same,outcome,[2],inactive
same,Potency,[3],inactive
same,Potency,[4],inactive
same,"activity change, positive = activation",[5]; [11],4.47% (inactive)
same,Potency,[6],inactive
same,Potency,[7],inactive
same,Potency,[8],inactive
same,Potency,[9],inactive
CO[Si](CCCOCC1CO1)(OC)OC (configuration not stated),Potency,[1],inactive
same,outcome,[2],inactive
same,outcome,[10],inactive
same,Potency,[3],inactive
same,Potency,[6],inactive
same,Potency,[7],inactive
same,Potency,[8],inactive
same,Potency,[9],inactive
CCC(C)C1CCCCC1=O (configuration not stated),Potency,[1],inactive
same,outcome,[2],inactive
same,Potency,[3],inactive
same,Potency,[4],inactive
same,"activity change, positive = activation",[5]; [11],3.66% (inactive)
same,Potency,[7],inactive
same,Potency,[8],inactive
same,Potency,[9],inactive
Cc1c(NC(C)C)c(=O)n(-c2ccccc2)n1C,Potency,[1],inactive
same,outcome,[2],inactive
same,Potency,[3],inactive
same,Potency,[4],inactive
same,"activity change, positive = activation",[5]; [11],0.236% [at 42.5 µM] (inactive)
same,Potency,[7],inactive
same,Potency,[8],inactive
same,Potency,[9],inactive
N[C@@H](C(=O)N[C@@H]1C(=O)N2C(C(=O)O)=C(Cl)CS[C@H]12)c1ccccc1,"activity change, negative = cytotoxicity",[1],1.81% [at 6.97 µM] (inactive)
same,activation (H2AX phosphorylation),[2],0.237% [at 14 µM] (inactive)
same,"activity change, negative = cytotoxicity",[3],-0.534% [at 14 µM] (inactive)
same,"activity, negative = inhibition",[4],7.8% [at 8.39 µM] (inactive)
same,"activity change, positive = activation",[5]; [11],4.35% [at 8.39 µM] (inactive)
same,"activity change, negative = cytotoxic",[7],8.14% [at 6.97 µM] (inactive)
same,cytotoxicity,[8],2.09% [at 6.97 µM] (inactive)
same,"activity change, negative = cytotoxic",[9],0.227% [at 6.97 µM] (inactive)
